# Source: the supplement of paper PMC6607015
# Where a name gives a salt, the structure may show the parent alone.
# Tested on: HeLa MZ
# Test: LBPA endosome anti-LBPA integrated intensity (sum per cell), Z-score; higher = more LBPA staining
# Details: compound concentration in added solution (µM; 5 µl added to 20 µl cells): 10; 18 h
# Outline: (§1)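 Each value is a Z-score normalised in AcuityXpress from per-cell integrated LBPA or filipin intensity, taken over the whole cell or within LBPA endosomes. Duplicate 384-well imaging plates held 5 µl of 10 µM compound solution, onto which 3,500 HeLa MZ or A431 cells in 20 µl were seeded per well. After 18 h the cells were fixed in 4% PFA, stained with 6C4 anti-LBPA antibody, filipin, propidium iodide and CellTracker green, imaged four times per well at 20× and segmented in MetaXpress.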
row,SMILES,LBPA endosome anti-LBPA integrated intensity (z-score)
1,C/C=C(/C(=C/C)c1ccc(O)cc1)c1ccc(O)cc1 [Dienestrol],-0.673
2,Cc1onc(-c2ccccc2Cl)c1C(=O)N[C@@H]1C(=O)N2[C@@H]1SC(C)(C)[C@@H]2C(=O)O [Cloxacillin sodium salt],-0.521
3,Clc1ccc2c(c1)C(N1CCNCC1)=Nc1ccccc1O2 [Amoxapine],0.828
4,CCN(CC)C(=S)SSC(=S)N(CC)CC [Disulfiram],0.205
5,CC(C)(C)CC(C)(C)c1ccc(OCCOCC[N+](C)(C)Cc2ccccc2)cc1 [Benzethonium chloride],1.55
6,CC(C)n1c(/C=C/C(O)CC(O)CC(=O)O)c(-c2ccc(F)cc2)c2ccccc21 (stereo not given) [Fluvastatin sodium salt],-1.11
7,CC(NCCC(c1ccccc1)c1ccccc1)c1ccccc1 (stereo not given) [Fendiline hydrochloride],1.29
8,CCOC(=O)C1=C[C@]2(CC)CCCN3CCc4c(n1c1ccccc41)[C@@H]32 [Vinpocetine],0.52
9,"CC(C)NCC(O)c1cc(O)cc(O)c1 (stereo not given) [Metaproterenol sulfate, orciprenaline sulfate]",-0.417
10,CCN(CC)C(=O)c1ccc(O)c(OC)c1 [Ethamivan],-0.0996
11,O=C(O)CCC(=O)c1ccc(-c2ccccc2)cc1 [Fenbufen],0.243
12,O=C1NCCN1CCN1CCC(c2cn(-c3ccc(F)cc3)c3ccc(Cl)cc23)CC1 [Sertindole],0.384
13,COc1ccc(C(Cl)=C(c2ccc(OC)cc2)c2ccc(OC)cc2)cc1 [Chlorotrianisene],-0.13
14,CC1=C(/C=C/C(C)=C/C=C/C(C)=C/C(=O)O)C(C)(C)CCC1 [Retinoic acid],-0.508
15,Oc1c(Cl)cc(Cl)c(Cl)c1Cc1c(O)c(Cl)cc(Cl)c1Cl [Hexachlorophene],-0.818
16,CC(C)(Oc1ccc(CCNC(=O)c2ccc(Cl)cc2)cc1)C(=O)O [Bezafibrate],-0.597
17,COc1ccc(C(=O)NCc2ccc(OCCN(C)C)cc2)cc1OC [Itopride],-0.657
18,CS(=O)(=O)c1ccc([C@@H](O)[C@@H](CF)NC(=O)C(Cl)Cl)cc1 [Florfenicol],-1.2
19,C=C(NC(=O)C(=C)NC(=O)c1csc(C2=N[C@@H]3c4csc(n4)[C@H]4NC(=O)c5csc(n5)[C@H]([C@](C)(O)[C@@H](C)O)NC(=O)[C@H]5CSC(=N5)/C(=C/C)NC(=O)[C@H]([C@@H](C)O)NC(=O)c5csc(n5)[C@]3(CC2)NC(=O)[C@H](C)NC(=O)C(=C)NC(=O)[C@H](C)NC(=O)[C@H]([C@@H](C)CC)N[C@@H]2C=Cc3c([C@H](C)O)cc(nc3[C@H]2O)C(=O)O[C@@H]4C)n1)C(N)=O [Thiostrepton],-0.253
20,O=C(O)CNC(=O)C(CS)Cc1ccccc1 (stereo not given) [Thiorphan],-1.92
21,C1CCC(C(CC2CCCCN2)C2CCCCC2)CC1 (stereo not given) [Perhexiline maleate],-0.192
22,CCN(CC)CCOC(=O)C1(c2ccc([N+](=O)[O-])cc2)CCCC1 [Nitrocaramiphen hydrochloride],0.568
23,C[C@@H]1CCC[C@H](C)N1NC(=O)c1ccc(Cl)c(S(N)(=O)=O)c1 [Clopamide],-1.24
24,Fc1ccc([C@@H]2CCNC[C@H]2COc2ccc3c(c2)OCO3)cc1 [Paroxetine Hydrochloride],0.516
25,O=C(O)c1ccccc1Nc1cccc(C(F)(F)F)c1 [Flufenamic acid],-0.521
26,Cc1cc(C(C)(C)C)cc(C)c1CC1=NCCN1 [Xylometazoline hydrochloride],0.671
27,Cc1ccc(-c2ncc(Cl)cc2-c2ccc(S(C)(=O)=O)cc2)cn1 [Etoricoxib],-1.03
28,CN[C@H]1CC[C@@H](c2ccc(Cl)c(Cl)c2)c2ccccc21 [Sertraline],-0.719
29,O=C(CCCN1CCC(O)(c2ccc(Br)cc2)CC1)c1ccc(F)cc1 [Bromperidol],2.09

# Tested on: A431
# Test: whole-cell filipin (free cholesterol) integrated intensity, Z-score; higher = more cholesterol staining
# Details: compound concentration in added solution (µM; 5 µl added to 20 µl cells): 10; 18 h
# Outline: as §1
row,SMILES,whole-cell filipin (z-score)
1,C/C=C(/C(=C/C)c1ccc(O)cc1)c1ccc(O)cc1 [Dienestrol],-0.449
2,Cc1onc(-c2ccccc2Cl)c1C(=O)N[C@@H]1C(=O)N2[C@@H]1SC(C)(C)[C@@H]2C(=O)O [Cloxacillin sodium salt],-0.641
3,Nc1nc2n[nH]nc2c(=O)[nH]1 [Azaguanine-8],-1.15
4,Clc1ccc2c(c1)C(N1CCNCC1)=Nc1ccccc1O2 [Amoxapine],0.789
5,COC(=O)Nc1nc2cc([S+]([O-])c3ccccc3)ccc2[nH]1 (stereo not given) [Oxfendazol],-0.236
6,COc1cc([C@@H]2c3cc4c(cc3[C@@H](O[C@@H]3O[C@@H]5CO[C@@H](C)O[C@H]5[C@H](O)[C@H]3O)[C@H]3COC(=O)[C@H]23)OCO4)cc(OC)c1O [Etoposide],2.27
7,O=c1[nH]cc(F)c(=O)[nH]1 [5-fluorouracil],0.716
8,CCOC(=O)C1=C[C@]2(CC)CCCN3CCc4c(n1c1ccccc41)[C@@H]32 [Vinpocetine],-0.413
9,"CC(C)NCC(O)c1cc(O)cc(O)c1 (stereo not given) [Metaproterenol sulfate, orciprenaline sulfate]",-0.271
10,CN(Cc1cnc2nc(N)nc(N)c2n1)c1ccc(C(=O)N[C@@H](CCC(=O)O)C(=O)O)cc1 [Methotrexate],0.354
11,CCN(CC)C(=O)c1ccc(O)c(OC)c1 [Ethamivan],-0.452
12,O=C(O)CCC(=O)c1ccc(-c2ccccc2)cc1 [Fenbufen],-0.496
13,CC(CN(C)C)CN1c2ccccc2Sc2ccccc21 (stereo not given) [Trimeprazine tartrate],1.36
14,COc1ccc(C(Cl)=C(c2ccc(OC)cc2)c2ccc(OC)cc2)cc1 [Chlorotrianisene],0.392
15,CC1=C(/C=C/C(C)=C/C=C/C(C)=C/C(=O)O)C(C)(C)CCC1 [Retinoic acid],-0.103
16,Oc1c(Cl)cc(Cl)c(Cl)c1Cc1c(O)c(Cl)cc(Cl)c1Cl [Hexachlorophene],-0.203

row,SMILES,whole-cell filipin (z-score)
1,CC(C)(Oc1ccc(CCNC(=O)c2ccc(Cl)cc2)cc1)C(=O)O [Bezafibrate],-0.437
2,COc1ccc(C(=O)NCc2ccc(OCCN(C)C)cc2)cc1OC [Itopride],-0.844
3,CS(=O)(=O)c1ccc([C@@H](O)[C@@H](CF)NC(=O)C(Cl)Cl)cc1 [Florfenicol],-0.505
4,O=C(O)CNC(=O)C(CS)Cc1ccccc1 (stereo not given) [Thiorphan],-0.897
5,CCN(CC)CCOC(=O)C1(c2ccc([N+](=O)[O-])cc2)CCCC1 [Nitrocaramiphen hydrochloride],-0.0743
6,CCN(CC)CCNc1ccc(CO)c2sc3ccccc3c(=O)c12 [Hycanthone],2.31
7,C[C@@H]1CCC[C@H](C)N1NC(=O)c1ccc(Cl)c(S(N)(=O)=O)c1 [Clopamide],-0.626
8,O=C(O)c1ccccc1Nc1cccc(C(F)(F)F)c1 [Flufenamic acid],-0.734
9,Cc1cc(C(C)(C)C)cc(C)c1CC1=NCCN1 [Xylometazoline hydrochloride],0.316
10,COC(=O)Nc1nc2cc(C(=O)c3ccc(F)cc3)ccc2[nH]1 [Flubendazol],-0.303
11,Cc1ccc(-c2ncc(Cl)cc2-c2ccc(S(C)(=O)=O)cc2)cn1 [Etoricoxib],-0.752
12,O=C(CCCCCCC(=O)Nc1ccccc1)NO [Vorinostat],1.83
13,CCCC1C(=O)N2C(N(C)C)=Nc3ccc(C)cc3N2C1=O (stereo not given) [Azapropazone],0.0445
14,O=C(CCCN1CCC(O)(c2ccc(Br)cc2)CC1)c1ccc(F)cc1 [Bromperidol],1.76
15,CN1C(C)(C)CCCC1(C)C [Pempidine tartrate],-0.191
